Source: PubChem BioAssay
Where “and” joins values, the source holds several entries; their conditions need not be identical. Identical values can stand only once. Inconclusive results are not listed. Calls of active or inactive are those of the source.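 The calls were made as follows, unless noted: active = compounds whose cell count with miR-34 switched on is under 0.7 times the count with it off; inactive = the rest.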

How the values were obtained:
[1] = P. berghei load reduction in hepatocytes – cell-based, HepG2, luciferase luminescence, HepG2 viability, primary screen (AID 624349; in the data active = parasite load remaining mostly below about 12%, no sharp cut-off; inactive = mostly above about 10%;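 also: 100% = mean of DMSO negative control wells on the same plate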); conditions: P. berghei liver stage in HepG2, luciferase luminescence, concentration not given here; parasite load remaining: stronger effect = lower value; viability: measured here: HepG2 viability without parasites
[2] = Wnt pathway potentiators raising nuclear beta-catenin – imaging, WNT3A-conditioned medium, mouse C2C12, NPC library, primary screen (AID 1117326; in the data active = nuclear beta-catenin stimulation mostly above about 4.2%, no sharp cut-off; inactive = mostly below about 10%; also: reference of the scale not given here); conditions: stronger effect = higher value
[3] = stimulators of insulin release from INS-1E, primary screen, cell-based, 5 mM glucose, NPC library (AID 1117329;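 active = compound raises insulin release from rat beta cells at 5 mM glucose, no numeric limit stated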; also: reference of the scale not given here); conditions: rat INS-1E insulin secretion, at 10 µM, stronger effect = higher value
[4] = growth inhibition of GSK3B-pretreated HCT116 cells – cell-based, CellTiter-Glo, 0.2 to 20 µM (AID 1117336;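 active = compounds lowering colon cancer cell viability after pretreatment blocking the GSK3B kinase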); conditions: HCT116 viability after GSK3B inhibitor, at 20 µM, stronger effect = higher value
[5] = inhibition of endothelial tube formation, primary screen, imaging, VEGF stimulated, CD31 staining, tube area, NPC library (AID 1117340;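 active = compound that reduces growth-factor-driven endothelial tube area in a mixed cell culture, no cutoff stated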); conditions: VEGF-stimulated ADSC/ECFC co-culture, at 10 µM, stronger effect = higher value
[6] = GLP1 release stimulators, primary, NCI-H716, NPC library (AID 1117341;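 active = compound raises GLP1 secretion from the human gut endocrine cells, with no numeric limit stated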; also: reference of the scale not given here); conditions: NCI-H716 cells, at 10 µM, stronger effect = higher value
[7] = HCT116 colon cancer cell growth inhibition, primary screen, CellTiter-Glo luminescence, NPC library (AID 1117342;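 active = compounds that lower survival of HCT116 colon cancer cells in the luminescence readout, no numeric limit stated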); conditions: at 20 µM (top of the series)
[8] = reduced SW480 viability measured with CellTiter-Glo, NPC library, primary (AID 1117343;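 active = compounds that lower viability of the colon cancer cells in the luminescence readout, with no numeric limit stated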); conditions: CellTiter-Glo luminescence; at 20 µM (top of the series) unless noted
[9] = NPC library primary testing for decreased DLD-1 cell viability via CellTiter-Glo (AID 1117346;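 active = compounds that lower survival of DLD-1 colon cancer cells in the luminescence readout, no cutoff given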); conditions: DLD-1 viability, CellTiter-Glo luminescence; at 20 µM (top of the series)
[10] = system: Aerobactin synthetase IucA (Klebsiella pneumoniae); assay: inhibition of K. pneumoniae IucA enzyme – biochemical, Tocris library, absorbance (AID 1345561; call rule not given here;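 also: 100% = enzyme without compound and 0% = no enzyme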); conditions: purified IucA enzyme assay, absorbance (OD) read-out; stronger effect = lower value;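 tested at 8 µM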
[11] = viability loss with induced miR-34 in A549 – imaging, A549 dox-inducible miR-34, nuclei and caspase counts, primary screen (AID 1347080); conditions: A549 miR-34 inducible, Hoechst nuclei count, 48 h
[12] = MELAS cybrid and Rieske KO viability enhancers – cell-based, MELAS cybrids, Rieske KO mouse fibroblasts, CellTiter-Glo, primary screen (AID 1508586;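 active = mean z-score across replicates of 1.96 or higher in either the MELAS or the Rieske mutant cell line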;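 also: z relative to plate mean and SD of compound and empty wells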); conditions: low glucose
[13] = galactose survival enhancers in mitochondrial complex I cybrids – cell-based, galactose medium, ATP luminescence, primary screen (AID 1645843;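 active = z-score of at least 1.8 in each of two replicates, scored against plate mean and spread of sample wells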;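 also: positive z means more ATP and so rescue of galactose-driven cybrid death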); conditions: complex I mutant cybrid cells, 72 h, stronger effect = higher value
[14] = viability loss in pontine glioma line – cell-based, SU-DIPG-XIII, MIPE4.0, CellTiter-Glo, qHTS, dose response (AID 1347061; cut-off not given, nearly all actives have AC50 up to about 37 µM;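 also: cells exposed to compound for 48 hours before readout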); conditions: CellTiter-Glo ATP luminescence
[15] = growth inhibition of DIPG cells – cell-based, MIPE5.0 library, qHTS (AID 1347068; cut-off not given, nearly all actives have IC50 up to about 30 µM); conditions: SU-DIPG-XXV viability
[16] = stronger effect = lower value, cell number ratio, induced over uninduced
[17] = measured here: relative caspase fold change +Dox/-Dox
[18] = measured here: total cells with miR-34 induction, stronger effect = lower value
[19] = measured here: total cells without miR-34 induction

## CCN1CCC[C@H]1CNC(=O)c1c(OC)ccc(Br)c1OC
[1]
  parasite load remaining: 122% (inactive) and 75.7% (inactive)
  viability: 119% and 100%
[2]; at 10 µM
  nuclear beta-catenin stimulation: 0.4% (inactive)
[2]; stimulation, at 2 µM
  nuclear beta-catenin stimulation: -0.6%
[3]
  insulin secretion stimulation: 6.1% (inactive)
[4]
  viability decrease: -9.5% (inactive)
[5]
  tube area decrease: 19.3% (active)
[6]
  GLP1 secretion stimulation: 0.8% (inactive)
[7]
  inhibition of viability: 6.8% (inactive)
[8]
  viability decrease (inhibition): -6.9% (inactive)
[9]
  viability decrease (inhibition): 6.8% (inactive)
[10]
  remaining activity: 89% (inactive)
[11]; [16]
  fold change: 0.989 (inactive) and 0.971 (inactive) and 0.881 (inactive)
[11]; [17]
  fold change: 0.662 and 1.03 and 1.37
[11]; [18]
  cell count: 9050 and 9640 and 10200
[11]; [19]
  cell count: 9150 and 9920 and 11500
[12]; MELAS cybrid survival, CellTiter-Glo 48 h, stronger effect = higher value
  z-score: 0.167 (inactive) and 0.0526 (inactive)
[12]; Rieske KO mouse fibroblast survival, CellTiter-Glo 72 h
  z-score: -0.0474 and -0.355
[13]
  z-score: 0.63 (inactive) and 0.485 (inactive)

## C[C@@H](CN1CC(=O)NC(=O)C1)N1CC(=O)NC(=O)C1
[2]; at 10 µM
  nuclear beta-catenin stimulation: 9.7% (inactive)
[2]; stimulation, at 2 µM
  nuclear beta-catenin stimulation: 13.9%
[3]
  insulin secretion stimulation: 5.3% (inactive)
[4]
  viability decrease: 70.9% (active)
[5]
  tube area decrease: 37.9% (inactive)
[6]
  GLP1 secretion stimulation: -2.7% (inactive)
[7]
  inhibition of viability: 62% (active)
[8]
  viability decrease (inhibition): 53.1% (active)
[9]
  viability decrease (inhibition): 47.2% (inactive)
[10]
  remaining activity: 106% (inactive)
[14]
  outcome: inactive
[15]
  outcome: inactive
[11]; [16]
  fold change: 0.977 (inactive)
[11]; [17]
  fold change: 1.07
[11]; [18]
  cell count: 8720
[11]; [19]
  cell count: 8920
[13]
  z-score: 0.075 (inactive)

## NCCNC(=O)c1ccc(Cl)cn1
[2]; at 10 µM
  nuclear beta-catenin stimulation: 1.5% (inactive)
[2]; stimulation, at 2 µM
  nuclear beta-catenin stimulation: 0.2%
[3]
  insulin secretion stimulation: -1.7% (inactive)
[4]
  viability decrease: -5.05% (inactive)
[5]
  tube area decrease: -14.8% (inactive)
[6]
  GLP1 secretion stimulation: -1.7% (inactive)
[7]
  inhibition of viability: -6.5% (inactive)
[8]
  viability decrease (inhibition): 16.3% (inactive)
[9]
  viability decrease (inhibition): -10.3% (inactive)
[10]
  remaining activity: 98% (inactive)
[11]; [16]
  fold change: 0.873 (inactive)
[11]; [17]
  fold change: 1.55
[11]; [18]
  cell count: 8230
[11]; [19]
  cell count: 9430
[13]
  z-score: 0.045 (inactive)

## CN(C)C/C=C(/c1ccc(Br)cc1)c1cccnc1
[1]
  parasite load remaining: 94.7% (inactive) and 60.5% (inactive)
  viability: 85.2% and 195%
[2]; at 10 µM
  nuclear beta-catenin stimulation: 1.1% (inactive)
[2]; stimulation, at 2 µM
  nuclear beta-catenin stimulation: -0.9%
[3]
  insulin secretion stimulation: 45% (active)
[4]
  viability decrease: -1.3% (inactive)
[5]
  tube area decrease: 9.7% (inactive)
[6]
  GLP1 secretion stimulation: 8% (inactive)
[7]
  inhibition of viability: 41.9% (inactive)
[8]
  viability decrease (inhibition): 52.1% (active)
[9]
  viability decrease (inhibition): 5.9% (inactive)
[10]
  remaining activity: 124% (inactive)
[11]; [16]
  fold change: 1.02 (inactive) and 0.948 (inactive) and 0.885 (inactive)
[11]; [17]
  fold change: 0.961 and 0.963 and 4.02
[11]; [18]
  cell count: 8760 and 8650 and 11500
[11]; [19]
  cell count: 8570 and 9130 and 13000
[13]
  z-score: -0.1 (inactive) and -0.42 (inactive)

## CC[N+](CC)(CCNC(=O)C(=O)NCC[N+](CC)(CC)Cc1ccccc1Cl)Cc1ccccc1Cl
[2]; at 10 µM
  nuclear beta-catenin stimulation: 0.3% (inactive)
[2]; stimulation, at 2 µM
  nuclear beta-catenin stimulation: 3.3%
[3]
  insulin secretion stimulation: 0.9% (inactive)
[4]
  viability decrease: -14.5% (inactive)
[5]
  tube area decrease: -8.9% (inactive)
[6]
  GLP1 secretion stimulation: 2.4% (inactive)
[7]
  inhibition of viability: 2.83% (inactive)
[8]
  viability decrease (inhibition): 6.4% (inactive)
[9]
  viability decrease (inhibition): -9.9% (inactive)
[10]
  remaining activity: 122% (inactive)
[11]; [16]
  fold change: 0.939 (inactive)
[11]; [17]
  fold change: 1.05
[11]; [18]
  cell count: 8990
[11]; [19]
  cell count: 9570
[13]
  z-score: 0.25 (inactive)
